{"source": "PubChem BioAssay (NCI)", "note": "“And” between values parts separate entries of the source, which are not always exact repeats. Identical values can stand only once. About 83,000 compounds went through this panel and 20% of them were active in at least one assay; those are over-represented in the sample as a whole.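 96-well plates, one dose, 48 hours. Percent growth reported; active if below 10.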 The source made the active and inactive calls."}
{"test_system": "TK-10 renal", "assay": "NCI-60 one-dose screen, 48 h (100 = growth as untreated, 0 = no growth, -100 = all killed)", "conditions": "4.75 µM", "protocol": "(§1) Growth inhibition of the TK-10 human tumor cell line is measured as a screen for anti-cancer activity. Cells are grown in 96 well plates and exposed to the test compound for 48 hours. Compounds are tested at a single concentration, which is 10^-5 M for most compounds. The reported endpoint is percent growth (GI% or GIPRCNT), where numbers from 0 - 100% represent growth inhibition, and numbers from -100% - 0 represent cell death. For example, a value of 40 represents 60% growth inhibition. A value of 0 means no net growth occurred over the course of the experiment. A value of -40 indicates 40% of cells at the beginning of the experiment died by the end of the experiment. A value of -100 means all cells are dead at the end of the experiment.\n(§2) NCI-60 Human Tumor Cell Lines Screen was performed using the standard one-dose NCI protocol, which is described in more detail at https://dtp.cancer.gov/discovery_development/nci-60/default.htm.\n(§3) Compounds with GIPRCNT values below 10 were considered active. Activity score was based on GIPRCNT using the following formula: […]\n(§4) Score is 0 for GIPRCNT values of 100 or above, 50 for GIPRCNT values of 0, and 100 for GIPRCNT values of -100."}
{"smiles": "CC(=O)OCC1OC([S-])C(OC(C)=O)C(OC(C)=O)C1OC(C)=O.[Au+].c1ccc(CN2[CH-]N(Cc3ccccc3)C(c3ccccc3)=C2c2ccccc2)cc1", "growth": "5.22% (active)"}
{"test_system": "TK-10 renal", "assay": "NCI-60 one-dose screen, 48 h (100 = growth as untreated, 0 = no growth, -100 = all killed)", "conditions": "10 µM", "protocol": "as §1, §2, §3, §4"}
{"smiles": "CC(=O)OCC1OC([S-])C(OC(C)=O)C(OC(C)=O)C1OC(C)=O.[Au+].c1ccc(CN2[CH-]N(Cc3ccccc3)C(c3ccccc3)=C2c2ccccc2)cc1", "growth": "-41.6% (active)"}
{"smiles": "O=C(O)CCCc1ccc(N(CCCl)CCCl)cc1", "growth": "102% (inactive)"}
{"test_system": "TK-10 renal", "assay": "NCI-60 one-dose screen, 48 h (100 = growth as untreated, 0 = no growth, -100 = all killed)", "conditions": "10 µM unless noted", "protocol": "as §1, §2, §3, §4"}
{"smiles": "CC1=CC(=Nc2ccc(N(CCCl)CCCl)cc2)C=C(C)C1=O", "growth": "9.98% (active)"}
{"smiles": "CC1(C)N(Nc2ccccc2)C(=O)C2CCCN21", "note": "(stereo not given)", "growth": "59.6% (inactive)"}
{"smiles": "OCCN=Cc1c[nH]c2ccccc12", "growth": "122% (inactive)"}
{"smiles": "Oc1cc(Cl)ccc1Oc1ccc(Cl)cc1Cl", "growth": "102% (inactive)"}
{"smiles": "COC(=O)C12C3C4C1C1C2C3C41NC(=O)c1csc([C@@H](C[C@H](C(C)C)N(C)C(=O)[C@@H](NC(=O)[C@H]2CCCCN2C)C2CC2)OC(C)=O)n1", "note": "(stereo not given in full)", "growth": "41.2% (inactive)"}
{"smiles": "O=C(O)C(O)c1ccc(Cl)cc1", "note": "(stereo not given)", "growth": "99% (inactive) and 105% (inactive)"}
{"smiles": "O=S1(=O)OCCO1", "growth": "98.5% (inactive)"}
{"smiles": "C[C@]12CCc3sc(Nc4ccc(O)cc4)nc3C1=CC[C@@H]1[C@@H]2CC[C@]2(C)C(=O)CC[C@@H]12", "growth": "22.8% (inactive)"}
{"smiles": "O=C1NC(=O)C(=Cc2ccccc2)C(=O)N1", "growth": "106% (inactive) and 102% (inactive)"}
{"smiles": "CN(C)c1ccc([N+](=O)[O-])c([N+](=O)[O-])c1", "growth": "135% (inactive) and 114% (inactive)"}
{"smiles": "Oc1ccccc1C=NCCN=Cc1ccccc1O", "growth": "104% (inactive)"}
{"smiles": "C[C@]12CC[C@H]3[C@@H](C[C@@H]4SC(Nc5ccccc5)=N[C@@]45C/C(=N/O)CC[C@]35C)[C@@H]1CCC2=O", "growth": "102% (inactive)"}
{"smiles": "CCCN1C(=O)NC(=O)C(CC)(N2C(=O)c3c(F)c(F)c(F)c(F)c3C2=O)C1=O", "note": "(stereo not given)", "growth": "-76.4% (active)"}
{"smiles": "CCCC1CCCCC12C(=O)NC(=O)NC2=O", "note": "(stereo not given)", "growth": "92.9% (inactive) and 107% (inactive)"}
{"smiles": "Cc1cc(N)ccc1N", "growth": "126% (inactive)"}
{"smiles": "CC1(C)N=C(N)N=C(N)N1c1ccc(CCC(=O)Nc2ccc(S(=O)(=O)F)cc2)cc1", "growth": "24.3% (inactive)"}
{"smiles": "CN1CCc2cc3c(cc2C1O)OCO3", "note": "(stereo not given)", "growth": "112% (inactive) and 111% (inactive)"}
{"smiles": "CC[C@H](C)[C@H](NC(=O)[C@H]1CCCCN1C)C(=O)N(C)[C@H](C[C@@H](OC(C)=O)c1nc(C(=O)N[C@@H](Cc2ccccc2)C[C@H](C)C(=O)O)cs1)C(C)C", "growth": "22.8% (inactive)"}
{"smiles": "C(=NC1CCCCC1)=NC1CCCCC1", "growth": "101% (inactive) and 104% (inactive)"}
{"smiles": "Oc1cc(N2CC2)c(O)cc1N1CC1", "growth": "-7.44% (active)"}
{"smiles": "O=S(=O)(c1ccc(O)cc1)c1ccccc1O", "growth": "107% (inactive)"}
{"smiles": "O=C(Cc1ccccc1)NC(O)C(Cl)(Cl)Cl", "note": "(stereo not given)", "growth": "99.8% (inactive)"}
{"smiles": "CCCCCCCCCCCCCCCC[n+]1ccccc1", "growth": "-74.4% (active)"}
{"smiles": "CCCC[C@H]1C(=O)O[C@H](C)[C@H](NC(=O)c2cccc(NC=O)c2O)C(=O)O[C@@H](C)[C@@H]1OC(=O)CC(C)C", "growth": "49.8% (inactive)"}
{"smiles": "CC1=CC(=O)CCC12CCOC2=O", "note": "(stereo not given)", "growth": "92% (inactive)"}
{"smiles": "C[C@]12CCC(=O)C[C@@H]1CC[C@@H]1[C@@H]2CC[C@]2(C)[C@@H](OC(=O)N(CCCl)N=O)CC[C@@H]12", "growth": "32.9% (inactive)"}
{"smiles": "O=CC1(c2ccccc2)CCN(Cc2ccccc2)CC1", "growth": "115% (inactive)"}
{"smiles": "O=C(O)c1ccc(=O)[nH]c1", "growth": "94.8% (inactive) and 97.5% (inactive)"}
{"smiles": "CC1=C(C)C(=O)O[C@@H]([C@](C)(O)[C@]2(O)CC[C@@]3(O)[C@@H]4C[C@H]5O[C@]56CC=CC(=O)[C@]6(C)[C@H]4CC[C@]23C)C1", "growth": "-48% (active)"}
{"smiles": "O=C(CBr)OCCOC(=O)CBr", "growth": "130% (inactive)"}
{"smiles": "CC[C@H](C)[C@H]1O[C@]2(C=C[C@@H]1C)C[C@@H]1C[C@@H](C/C=C(\\C)[C@@H](O[C@H]3C[C@H](OC)[C@@H](O[C@H]4C[C@H](OC)[C@@H](NC)[C@H](C)O4)[C@H](C)O3)[C@@H](C)/C=C/C=C3\\CO[C@@H]4[C@H](O)C(C)=C[C@@H](C(=O)O1)[C@]34O)O2", "growth": "-76% (active)"}
{"smiles": "O=[N+]([O-])c1ccc(OCc2ccc(S(=O)(=O)F)c(Cl)c2)c(Cl)c1", "growth": "102% (inactive)"}
{"smiles": "O=C1CCCCC1CN1CCCCC1", "note": "(stereo not given)", "growth": "90.4% (inactive)"}
{"smiles": "CC1(C)C2CCC1(CS(=O)(=O)O)C(=O)C2", "note": "(stereo not given)", "growth": "96% (inactive) and 87.3% (inactive)"}
{"smiles": "C[C@]12CCc3sc(Nc4ccc(OC(F)(F)F)cc4)nc3C1=CC[C@@H]1[C@@H]2CC[C@]2(C)C(=O)CC[C@@H]12", "growth": "98.2% (inactive)"}
{"smiles": "Nc1ccc2c(c1)Cc1cc(N)ccc1-2", "growth": "106% (inactive)"}
{"test_system": "TK-10 renal", "assay": "NCI-60 one-dose screen, 48 h (100 = growth as untreated, 0 = no growth, -100 = all killed)", "conditions": "75 µM", "protocol": "as §1, §2, §3, §4"}
{"smiles": "O=C(O)CCCc1ccc(N(CCCl)CCCl)cc1", "growth": "84.6% (inactive)"}
